Assay results: PubChem BioAssay AID587 (National Center for Advancing Translational Sciences (NCATS), 2007)
Screen size: about 59,000 compounds; about 35 (0.06%) were called active. Not shown: some 19% with an inconclusive outcome. No stated cut-off is given here; in the data, active means max dye-equivalent concentration above about 10 nM; inconclusive means between about 1.1 nM and that limit; inactive means weaker than that. The list comes from a sample in which actives are over-represented; it also holds similar structures and randomly drawn compounds.

Experiment: qHTS Assay for Spectroscopic Profiling in Texas Red Spectral Region
Settings: Compound fluorescence, Texas Red channel, 547/618 nm
From the text: NIH Molecular Libraries Screening Centers Network [MLSCN] NIH Chemical Genomics Center [NCGC] […] Occasionally, the artifactual effect may originate from the compound#s own spectral or other biophysical properties which generally tend to track its assay concentration. Pre-screening/profiling the library with respect to the compounds# spectral properties should help one exclude false positives early on. While the most informative fluorescent profiling data set is obtained by performing a full excitation and emission scan of each well by using a monochromator-based plate reader, such an approach is practical only on a very limited scale as scanning each well requires long time. An alternative approach, applied here, is to perform plate reader scans using selected excitation and emission wavelength pairs to generate a multidimensional relational database that correlates compound concentration and the respective relative fluorescence intensity at a given wavelength set. A standard curve of Texas Red (TR) present on each plate as six-point concentration series, was used to compute a normalized fluorescence response, termed dye-equivalent concentration, for each compound at each concentration.
NCGC Assay Protocol Summary: Buffer: 100 mM Tris buffer, pH 8.0 Dye standard plate: The wells in columns 1 through 4 of a Kalypsys polypropylene 1536-well compound plate were filled with standard solutions of fluorophore corresponding to the spectral region of interest. Solutions of TR were placed in the following wells: U1, V1: 3 mM, U2, V2: 300 uM, U3, V3: 30 uM, U4, V4: zero (DMSO), W1, X1: 3 uM, W2, X2: 900 nM, W3, X3: 300 nM, W4, X4: zero (DMSO). Assay Steps: Six uL of buffer were dispensed to 1536-well Greiner black plates. Compounds and dye standards (23 nL) were transferred via Kalypsys PinTool. The plates were incubated for 15 min at room temperature, and then read on ViewLux (Perkin-Elmer) High-throughput CCD imager using 547 nm and 618 nm excitation and emission filter set. Keywords: NIH Roadmap, MLSCN, MLI, MLSMR, qHTS, NCGC, Texas Red, Fluorescent Profiling.

Max dye-equivalent concentration, inactive:
COc1ccc(-n2c(=O)c(C)nc3cnc(N4CCOCC4)nc32)cc1
COc1ccc(-c2nc3cnc(OC)nc3n(Cc3ccc(F)cc3)c2=O)cc1
O=C(O)COc1c(Cl)cc(Cl)c2cccnc12
O=C(O)C1CCCCC1C(=O)Nc1ccc(Cl)cc1 (configuration not stated)
COc1ccc(-n2ncc3c(N4CCc5ccccc54)ncnc32)cc1
O=C(COc1ccc2c3c(c(=O)oc2c1)CCC3)NC1CCCCC1
O=C(NCc1ccco1)c1cnn2c(C(F)(F)F)cc(-c3ccco3)nc12
CCc1ccccc1NC(=O)CSc1nnc([C@@H](NC(=O)OC(C)(C)C)C(C)C)o1
CN(C)c1cc(N)c2ccccc2n1 (tested in a mixture with another compound)
CC(C)c1nc2oc3c(N4CCN(C)CC4)ncnc3c2c2c1CCC2
CC(C)C(=O)Nc1cccc(C(=O)Nc2ccc3c(c2)OCO3)c1
CN(C)c1ccc(-c2nc(NCCN3CCOCC3)c3ccccc3n2)cc1
COc1ccc(CCn2c(-c3ccco3)nc3nc4ccccc4nc32)cc1OC
CC(C(=O)N1CCOCC1)N1c2cccc3cccc(c23)S1(=O)=O (configuration not stated)
COc1cccc(-c2cc(NCCc3c[nH]c4ccc(OC)cc34)ncn2)c1
CC(C)(C)c1csc(NC2=NS(=O)(=O)c3ccccc32)n1
COCCn1c(=O)c(-c2ccccc2)nc2cnc(N3CCOCC3)nc21
O=C1CC2(CCCCC2)Oc2ccc(OCC(=O)N3CCOCC3)cc21
CC(=O)O[C@]1(C(C)=O)CC[C@@H]2[C@@H]3C=C(C)C4=CC(=O)CC[C@@]4(C)[C@H]3CC[C@]21C
O=c1c(-c2ccc(F)c(F)c2)nc2cncnc2n1-c1ccccc1
Cc1cccc2cc(CN(Cc3nnnn3Cc3ccccc3)C3CCCC3)c(=O)[nH]c12
Cc1nn(-c2ccccc2)c2sc(C(=O)N(Cc3ccco3)C(C)C(=O)NC(C)(C)C)cc12 (configuration not stated)
O=C(NCC1CCCO1)C(C(=O)c1ccccc1)n1cc(Cl)ccc1=O (configuration not stated)
CC(CCc1ccccc1)NC(=O)c1ccc(Br)o1 (configuration not stated)
CC(C)(C)n1nc2c(c1NC(=O)c1ccc(S(=O)(=O)N3CCCC3)cc1)CS(=O)C2 (configuration not stated)
COCCn1c(=O)c(-c2cccc(F)c2)nc2cncnc21
CCOc1ccc(-c2nnn(CC(=O)N3CCN(c4ccc(OC)cc4)CC3)n2)cc1OCC
CN(C)/C=C1/Nc2ccccc2C1=O
CCOC(=O)N1CCC(Nc2c(NCCCN3CCN(c4ccc(OC)cc4)CC3)c(=O)c2=O)CC1
Cc1cc(C(F)(F)F)n2ncc(-c3ccccc3)c2n1
COCCNC(=S)c1ccc(OC)cc1
CCCOC(=O)C1=C(C)NC2=C(C(=O)C(C(=O)OC)C(C)C2)C1c1ccc(N(C)C)cc1 (configuration not stated)
COCCn1c(=O)c(-c2cccs2)nc2cnc(N3CCN(C)CC3)nc21
CCCCn1c(SCC(=O)N2CCC(C(=O)OCC)CC2)nc2cc(S(N)(=O)=O)ccc21
CC(C)c1ccc(NC(=O)NC2CCCCC2)cc1
COc1ccc(-c2c3c(=O)n(C)c(=O)n(C)c3cn2NC(C)=O)cc1
CCOC(=O)C1CCCCN1Cc1ccc(OC)c(OC)c1OC (configuration not stated)
Cc1cc(NC(=O)Cn2nc(C(F)(F)F)c3c2CCCC3)no1
Cc1nc2cnc(N3CCNCC3)nc2n(Cc2ccc(F)cc2)c1=O
CC(C)C(C(=O)NC1CCCCC1)N(CC1CCCO1)C(=O)CNS(=O)(=O)c1ccc(F)cc1 (configuration not stated)
COCCNc1cc(-c2c(C)noc2C)ncn1
COc1ccc(NS(=O)(=O)c2ccc(NC(=O)C(C)(C(F)(F)F)C(F)(F)F)cc2)nn1
CN/C(=C\[N+](=O)[O-])NCCSCc1csc(CN(C)C)n1
COc1ccc(-c2nc3cnc(Oc4ccccc4)nc3n(Cc3cccs3)c2=O)cc1
CCc1ccc2oc(=O)cc(CN3CCCCC3C)c2c1 (configuration not stated)
O=c1c(-c2cc(F)cc(F)c2)nc2cnc(Oc3ccccc3)nc2n1C[C@H]1CCCO1
COC(=O)CN(c1nc(C)c(Cl)c(OC)n1)S(=O)(=O)c1ccc(C)cc1
COc1ccc2nc(NC3=NCN(CC4CCCO4)CN3)nc(C)c2c1 (configuration not stated)
Cc1nc(NCCN)c(C#N)c2c1COC(C)(C)C2
O=C(Cn1nnc(-c2ccccc2)n1)NCc1ccccc1
CN1CCN2c3ccccc3Cc3ccccc3[C@@H]2C1
Cc1cc(N2C(=O)C(=O)/C(=C(/O)c3ccc(Cl)cc3)C2c2cccc(Br)c2)no1 (configuration not stated)
Cc1nc2cnc(N3CCN(C)CC3)nc2n(C[C@H]2CCCO2)c1=O
CC(C)C1N=C2c3ccccc3N=C(SCC(=O)c3ccc(O)c(O)c3)N2C1=O (configuration not stated)
CCN(CC)C(=O)N1CCN(C(=O)c2ccc(C)cn2)CC1
COC(=O)N1CCC2(CCCN(c3ccncc3)C2)CC1
COc1ccccc1CNC(=O)CCCNS(=O)(=O)c1cccc2nsnc12
CCN(CC(=O)NC(C)C)C(=O)CCNC(=O)c1ccc(Cl)cc1
COCCn1c(=O)c(C)nc2cnc(N(C)C)nc21
COc1ccccc1NC(=O)CSc1nc2sc(C)c(C)c2c(=O)n1Cc1ccco1
N#Cc1ccccc1-c1ccc2ncnc(NCc3cccnc3)c2c1
Cc1cnc(NC(=O)CSc2nnc(-c3ccc(Cl)cc3Cl)n2N)s1
CCOCCN(C=O)c1cccc(OC)c1
Cc1nc(NCc2ccccc2)c(C(N)=O)c2c1COC(C)(C)C2
CCNc1nc(NCC)nc(N(C)n2cnnc2)n1
Cn1cccc1C(=O)NC(=O)COC(=O)Cc1coc2ccc3ccccc3c12
c1ccc2c(Nc3ccncc3)nc(-c3ccc4c(c3)OCO4)nc2c1
